From the supplement of paper PMC3724861
The entries come from a sample that favours hits as a whole. The true hit rate is not given.

tested on: T1, Caupolican (Caup) homeodomain DNA-binding domain; assay: PBM E-score (8-mer, recovered from the published 9-mer minima) (E-score (dimensionless, -0.5 to 0.5)); Drosophila protein; higher = stronger relative binding preference, active = 0.31 or more
T1 sequence: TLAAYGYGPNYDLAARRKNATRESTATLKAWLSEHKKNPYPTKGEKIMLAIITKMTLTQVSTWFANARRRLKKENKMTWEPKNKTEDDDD
Description: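 Protein binding microarray (PBM): in vitro transcribed/translated Caupolican (Caup) homeodomain DNA-binding domain (residues 214-303) applied at 100 nM to a universal 8-mer PBM array (Agilent AMADID 015681). The 8-mer enrichment score (E-score, range -0.5 to 0.5) was computed, and each 9-mer score is the minimum E-score of its two constituent 8-mers. The E-score is the same for a 9-mer and its reverse complement; 0.31 is the stated binding threshold.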

Row | Sequence | PBM E-score
1 | GCATGACA | 0.21 (inactive)
2 | GCGTACGC | -0.112 (inactive)
3 | GCAAGTAA | 0.173 (inactive)
4 | AGCCCACT | -0.166 (inactive)
5 | CAATACAC | 0.271 (inactive)
6 | GGCCGTAA | -0.148 (inactive)
7 | CATTCCCA | -0.01 (inactive)
8 | ACTACATA | 0.35 (active)
9 | ATGACATC | 0.333 (active)
10 | CTCTAAAG | -0.0918 (inactive)
11 | CACCCACG | -0.151 (inactive)
12 | CACCGAAC | 0.0165 (inactive)
13 | AGATGTTC | 0.286 (inactive)
14 | CCCATCCG | -0.202 (inactive)
15 | AATGTACG | 0.153 (inactive)
16 | GAGGGAGA | -0.155 (inactive)
17 | GTGTATCA | 0.276 (inactive)
18 | GGGACATA | 0.113 (inactive)
19 | AAACATTA | 0.233 (inactive)
20 | AACACAAC | ≥ 0.339 (active)
21 | CAGCCTCC | -0.292 (inactive)
22 | GTGCTCCA | -0.0875 (inactive)
23 | GTGTTTTA | 0.213 (inactive)
24 | ACCCATCC | -0.0713 (inactive)

Row | Sequence | PBM E-score
25 | AATGTCGG | 0.119 (inactive)
26 | GGGTCAAA | -0.108 (inactive)
27 | AAAGATTT | -0.00222 (inactive)
28 | AAGTTTGC | 0.0221 (inactive)
29 | ATAGACAT | 0.321 (active)
30 | AAAGAAGC | -0.0635 (inactive)
31 | CAGTTAAC | -0.00501 (inactive)
32 | GCCTGTAA | 0.09 (inactive)
33 | CGTCGGCC | -0.224 (inactive)
34 | CGTTATTA | 0.116 (inactive)
35 | ACTTCTCA | 0.00621 (inactive)
36 | ACTAGATG | 0.121 (inactive)
37 | AGAGGTAC | 0.0429 (inactive)
38 | GCTGTCAA | 0.057 (inactive)
39 | AAACACGG | 0.257 (inactive)
40 | GCGTGTTA | 0.284 (inactive)
41 | AGTTGTAT | 0.231 (inactive)
42 | CTAGGAGC | -0.193 (inactive)
43 | CCATGTTA | 0.406 (active)
44 | GTCTTGTA | 0.352 (active)
45 | ACTAAACC | 0.00838 (inactive)
46 | CCCAGGCA | -0.162 (inactive)
47 | GATAATCA | 0.0651 (inactive)
48 | CATGTGTC | 0.245 (inactive)

Row | Sequence | PBM E-score
49 | CGATGTTA | 0.297 (inactive)
50 | GCATGTAC | 0.413 (active)
51 | ACATGCGC | 0.288 (inactive)
52 | AAATACAA | 0.327 (active)
53 | TAATGACA | 0.331 (active)
54 | AAGGTGGA | -0.0864 (inactive)
55 | ATATGCGA | 0.0126 (inactive)
56 | ACGGGTTC | -0.0477 (inactive)
57 | GCAACAAA | 0.15 (inactive)
58 | AACGTACA | ≥ 0.337 (active)
59 | ATGTACAG | 0.343 (active)
60 | AAATGTTC | 0.247 (inactive)
61 | ATGCGGGA | -0.0659 (inactive)
62 | ACGAACAT | 0.349 (active)
63 | CGGCCCTC | -0.331 (inactive)
64 | GGATGTTA | 0.204 (inactive)
65 | AGCTTCAC | -0.0515 (inactive)
66 | ATGTCATG | 0.353 (active)
67 | ACCATCAT | 0.0686 (inactive)
68 | ACGTTTGG | 0.0157 (inactive)
69 | GTGGTACA | 0.277 (inactive)
70 | CTCGGACA | 0.086 (inactive)
71 | AACACACG | 0.248 (inactive)
72 | GTATGAGA | 0.0966 (inactive)

Row | Sequence | PBM E-score
73 | CCTGGTGA | -0.102 (inactive)
74 | ATAGCCTC | -0.0831 (inactive)
75 | GATGCATA | 0.0414 (inactive)
76 | CATGTCAG | 0.413 (active)
77 | AGACATCA | 0.197 (inactive)
78 | ATGTTTAG | 0.284 (inactive)
79 | TACATACA | 0.415 (active)
80 | AGCAACAA | 0.182 (inactive)
81 | ACCCATCG | -0.0141 (inactive)
82 | ATTACAAA | 0.259 (inactive)
83 | ACGAACAA | 0.298 (inactive)
84 | GCATCGTA | -0.088 (inactive)
85 | ATACAAGG | 0.283 (inactive)
86 | CTATTAGC | 0.0355 (inactive)
87 | TAGGTACA | 0.271 (inactive)
88 | CATTGACA | 0.217 (inactive)
89 | CGTGTGTA | 0.283 (inactive)
90 | AGTGTACA | 0.337 (active)
91 | ATGTCTTA | 0.284 (inactive)
92 | AGTACAAG | 0.416 (active)
93 | AAATGGTA | 0.174 (inactive)
94 | AGGAACGC | -0.132 (inactive)
95 | GTCTTGCA | 0.0651 (inactive)
96 | GTGAAGGA | -0.0495 (inactive)

Row | Sequence | PBM E-score
97 | GCATGTCA | 0.44 (active)
98 | CAACAAGC | 0.202 (inactive)
99 | GCACAATA | 0.0168 (inactive)
100 | GGAGTGGA | -0.133 (inactive)
101 | CCTTGTGC | 0.0734 (inactive)
102 | CACATGAA | 0.226 (inactive)
103 | CACACATG | 0.192 (inactive)
104 | GTGTACCA | 0.308 (inactive)
105 | TACATCGA | 0.314 (active)
106 | CACCTACA | 0.17 (inactive)
107 | GGAATGAA | 0.00414 (inactive)
108 | GTGACATA | 0.312 (active)
109 | CTACTCTC | -0.105 (inactive)
110 | AACATAGT | 0.287 (inactive)
111 | CGTAGTTA | 0.157 (inactive)
112 | CATTTCAA | 0.154 (inactive)
113 | ACGACAGT | 0.094 (inactive)
114 | AACATGAA | 0.387 (active)
115 | ATGTTACG | 0.326 (active)
116 | GATGTTCC | 0.281 (inactive)
117 | CTGTACTA | 0.156 (inactive)
118 | TACTAACA | 0.253 (inactive)
119 | GCAAGAAC | 0.00872 (inactive)
120 | CGTTGTCA | 0.251 (inactive)

Row | Sequence | PBM E-score
121 | AGTACATA | 0.381 (active)
122 | AATTCGTC | 0.0479 (inactive)
123 | ACCCAACT | -0.0182 (inactive)
124 | AATCCCCC | -0.256 (inactive)
125 | ACATGATA | 0.413 (active)
126 | TATTAACA | 0.312 (active)
127 | GACCGAGA | -0.103 (inactive)
128 | ACGTACAT | 0.337 (active)
129 | ACATGCAT | 0.376 (active)
130 | GCGACAAC | 0.224 (inactive)
131 | CATGAAGA | 0.0832 (inactive)
132 | CGATGTTC | 0.249 (inactive)
133 | ACGGACCC | -0.139 (inactive)
134 | CTCGTACA | 0.238 (inactive)
135 | CTATCAGA | -0.0505 (inactive)
136 | GAAACTGC | -0.184 (inactive)
137 | GATGACAA | 0.308 (inactive)
138 | ACCCGGGC | -0.196 (inactive)
139 | CTGCATGA | -0.0538 (inactive)
140 | ATATGTTA | 0.338 (active)
141 | ACGCCTAA | 0.0349 (inactive)
142 | CAGTTCAA | -0.0476 (inactive)
143 | CGATTACG | 0.101 (inactive)
144 | AGCTGTAA | 0.166 (inactive)

Row | Sequence | PBM E-score
145 | AACATAAG | 0.268 (inactive)
146 | AATACAGA | 0.18 (inactive)
147 | AACAAGAT | 0.334 (active)
148 | ATGGACGG | -0.0288 (inactive)
149 | GCGTGTAC | 0.367 (active)
150 | ACTCGCAC | -0.119 (inactive)
151 | TAACATCA | 0.305 (inactive)
152 | CGACAACG | 0.168 (inactive)
153 | ACGCAATC | -0.0194 (inactive)
154 | TATGTAAA | 0.327 (active)
155 | AATAACAG | 0.241 (inactive)
156 | ACTATTTG | 0.153 (inactive)
157 | ATACATAG | 0.292 (inactive)
158 | GGACTCCA | -0.13 (inactive)
159 | AAATGTCT | 0.106 (inactive)
160 | ACATCACA | 0.334 (active)
161 | GCATGCAA | 0.0861 (inactive)
162 | AGGTGGCC | -0.286 (inactive)
163 | AACACGTG | ≥ 0.351 (active)
164 | GTCGCTTA | 0.0465 (inactive)
165 | ACAAGTTC | 0.233 (inactive)
166 | AAATTACA | 0.329 (active)
167 | ATGCCTCA | -0.045 (inactive)
168 | CTATGACA | 0.223 (inactive)

Row | Sequence | PBM E-score
169 | AACAGGGG | 0.0757 (inactive)
170 | GCTTCTGA | -0.0992 (inactive)
171 | CTGGTAAC | 0.115 (inactive)
172 | CCTGTTCA | 0.15 (inactive)
173 | ACTAGCGC | -0.134 (inactive)
174 | ACGACATA | 0.299 (inactive)
175 | AACATGCT | 0.376 (active)
176 | CGAGTGAA | -0.00479 (inactive)
177 | ACGAAGTA | 0.0633 (inactive)
178 | ACTTGCAT | 0.137 (inactive)
179 | CCTCCAAC | -0.102 (inactive)
180 | GGACACAA | 0.204 (inactive)
181 | ACATGACC | 0.303 (inactive)
182 | AATGTAAT | 0.303 (inactive)
183 | CATGTCCG | 0.303 (inactive)
184 | GCGTTATA | -0.0159 (inactive)
185 | CTTAATCA | 0.013 (inactive)
186 | CAGGGGAC | -0.193 (inactive)
187 | AGGTTATG | 0.044 (inactive)
188 | ACTTACAT | 0.339 (active)
189 | GTCTACAA | 0.185 (inactive)
190 | GTACAACA | 0.429 (active)
191 | CCAGGTCG | -0.0728 (inactive)
192 | GACATACC | 0.169 (inactive)

Row | Sequence | PBM E-score
193 | AGGTTGTG | 0.133 (inactive)
194 | ACGTTCCG | -0.0768 (inactive)
195 | CGAAGGTC | -0.156 (inactive)
196 | GTCATTTA | 0.184 (inactive)
197 | AAACACAA | 0.27 (inactive)
198 | AAGGTTAG | -0.0357 (inactive)
199 | AACACGTC | 0.299 (inactive)
200 | CCCTTTCA | -0.126 (inactive)
201 | CTCACGAA | 0.0184 (inactive)
202 | ATTACACA | ≥ 0.332 (active)
203 | ACCCCATC | -0.158 (inactive)
204 | CGCTGAAG | -0.19 (inactive)
205 | GCCCTTCC | -0.169 (inactive)
206 | ATATCGTC | 0.107 (inactive)
207 | GGGCTTTA | -0.186 (inactive)
208 | GCGCTGCC | -0.257 (inactive)
209 | ACAACAAT | 0.347 (active)
210 | TCATGCAA | 0.146 (inactive)
211 | GCAGTACA | 0.196 (inactive)
212 | TCATGCCA | 0.0318 (inactive)
213 | ATGTCAGA | 0.336 (active)
214 | CATATCAG | 0.0708 (inactive)
215 | ATGTAACG | 0.347 (active)
216 | GGGACAAC | 0.178 (inactive)

Row | Sequence | PBM E-score
217 | ACAACACT | 0.326 (active)
218 | GCTCCATA | -0.111 (inactive)
219 | GTATGACA | 0.312 (active)
220 | ATCTTGTG | 0.18 (inactive)
221 | CCTGTTTC | 0.17 (inactive)
222 | AGTACAGA | 0.138 (inactive)
223 | GTGTTGTA | 0.395 (active)
224 | AAATGTAA | 0.277 (inactive)
225 | GTGTCATA | 0.292 (inactive)
226 | ATACACAC | 0.256 (inactive)
227 | TATGTCAA | ≥ 0.359 (active)
228 | GTAACAAA | 0.217 (inactive)
229 | CGGTACAA | 0.234 (inactive)
230 | CCGTGTCC | 0.218 (inactive)
231 | AACTACGT | 0.151 (inactive)
232 | AATATGTA | 0.328 (active)
